From PubChem BioAssay
D1 PAM – Potentiators of Human D1 Dopamine Receptor: qHTS | D(1A) dopamine receptor (Homo sapiens), P21728 | HEK293 TREx D1 cells, calcium flux, dopamine EC20 potentiation | potentiation, % at 10 µM | 360,000 compounds, 0.036% hits | AID 504651, 2011; in the data active = potentiation above about 30%; note: 0% is about no effect
D1 antag – Antagonist of Human D 1 Dopamine Receptor: qHTS; activity change, negative = inhibition, % at 10 µM; D(1A) dopamine receptor (Homo sapiens), P21728; AID 504652, 2011; 360,000 compounds, 3.2% hits; HEK293 TREx D1 cells, calcium flux, dopamine EC80; hits give low values; in the data active = activity change below about -30%; note: % is set by controls: 0 for no effect and ±100 for the full control effect
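Antagonism measured as reduced calcium response to an EC80 dopamine addition following 180 s compound pre-read; cells were inducible HEK293 Trex D1 plated overnight at 30 C, read kinetically at 1 cycle/sec.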
TRHR agonist – qHTS for Small Molecule Agonists and Allosteric Enhancers of Human TRH Receptor: Primary Screen for Agonists; 360,000 compounds, 0.18% hits; activation, % at 2 µM; Thyrotropin-releasing hormone receptor (Homo sapiens), P34981; AID 493084, 2011; TRHR cells, calcium flux fluo-8, FDSS agonist mode; note: 0% is about no effect
Target sequence (P34981 whole entry, looked up): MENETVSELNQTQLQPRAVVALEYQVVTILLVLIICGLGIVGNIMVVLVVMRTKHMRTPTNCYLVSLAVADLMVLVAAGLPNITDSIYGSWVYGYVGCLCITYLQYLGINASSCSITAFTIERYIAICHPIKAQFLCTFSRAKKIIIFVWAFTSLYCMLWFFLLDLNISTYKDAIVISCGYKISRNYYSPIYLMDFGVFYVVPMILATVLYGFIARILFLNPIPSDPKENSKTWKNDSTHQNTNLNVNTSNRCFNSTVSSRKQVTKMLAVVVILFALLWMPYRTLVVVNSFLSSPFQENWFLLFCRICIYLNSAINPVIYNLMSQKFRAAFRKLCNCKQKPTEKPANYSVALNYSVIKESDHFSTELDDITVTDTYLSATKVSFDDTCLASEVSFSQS
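Steps: seed TRHR cells overnight; add fluo-8 no-wash Ca dye, RT 30 min–1.5 h; record 10 s baseline; pin-transfer compounds; monitor fluorescence 1 cycle/s for the agonist window. Calcium increases flag candidate agonists.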
D1 ag – Allosteric Agonists of the Human D1 Dopamine Receptor: qHTS. AID 504660, 2011. 360,000 compounds, 1% hits. D(1A) dopamine receptor (Homo sapiens), P21728. activation, % at 2 µM. HEK293 T-REx D1 cells, calcium flux, agonist mode; note: 0% is about no effect
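Inducible HEK293 T-REx D1 cells, force-coupled to calcium signalling, were plated at 4000 cells/well with tetracycline and held overnight at 30 C. After no-wash calcium dye loading, compound-evoked calcium rise over 180 s flagged agonists.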
TRHR PAM – qHTS for Small Molecule Agonists and Allosteric Enhancers of Human TRH Receptor: Primary Screen for Enhancers | Thyrotropin-releasing hormone receptor (Homo sapiens), P34981 | TRHR cells, fluo-8 calcium fluorescence, EC20 TRH enhancement | enhancement, % at 2 µM | 360,000 compounds, 0.66% hits | AID 493056, 2011; in the data active = enhancement above about 30%; note: 0% is about no effect
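Enhancer read-out: after compound pinning and an initial kinetic agonist-mode read, an EC20 of TRH (10 nM final) was injected and fluo-8 calcium signal (Ex 480/Em 530) followed at 1 s/cycle for 100 cycles in TRHR-expressing cells.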
* = called active by the depositor; . = not tested or not shown; ! = not confirmed by another sample. Compounds with a hit are over-represented: about 4.6% of the library has one in this group of screens. Cut-off read from the data, not from the text of the source, unless noted: active = activation above about 30%; inactive = the rest.

SMILES | D1 PAM | D1 antag | TRHR agonist | D1 ag | TRHR PAM
C/C(=C\C(=O)c1ccc(Br)cc1)NCc1ccc(C)cc1 | -8 | 2 | 0 | 1 | 40*
COc1ccc(CNC(=O)C/C(C)=N/NC(=O)c2cnccn2)cc1 | 9 | 8 | 3 | 35* | 0
CCNC(=O)/C(=C/c1ccc2c(c1)OCO2)NC(=O)c1ccc(Br)cc1 | 3 | 5 | 0 | 0 | 8
O=S(=O)(NCc1ccccc1)NCc1cccc(C(F)(F)F)c1 | -8 | -38* | -1 | 1 | -10
Cc1ccc(/C=C2\Oc3cc(OC(=O)N4CCOCC4)ccc3C2=O)cc1 | -6 | -25 | 0 | 0 | -7
Cc1cc2c(s1)c1cnn(Cc3ccc(F)c(C)c3)c(=O)c1n2C | 6 | -2 | -1 | 8 | 1
Cn1c(CNC(=O)c2ccccc2)nnc1SCC(=O)Nc1nccs1 | -4 | -7 | 0 | 2 | -1
COc1ccc(N2CCN(S(=O)(=O)c3ccc4c(c3)NC(=O)C(C)S4)CC2)cc1 (stereo unspecified) | 2 | -38* | 1 | 14 | -3
CCOC(=O)N1CCc2c(sc3c2c(=O)n(CCc2ccccc2)c(=O)n3Cc2cc(C)ccc2C)C1 | -4 | -51* | 1 | 2 | 1
COc1ccc(Cn2ccc3nc(C)c(C(=O)N4CCN(c5ccc(OC)cc5)CC4)cc3c2=O)cc1 | -6 | -7 | 0 | 27 | -7
CCN1CCN(c2cc(C)c3cc(NC(=O)/C=C/c4cccc(Cl)c4)ccc3n2)CC1 | -1 | -36* | 0 | 10 | 4
COc1ccc(OC)c(NC(=O)CCCOc2cc(=O)n(C)c3ccccc23)c1 | 3 | -8 | -1 | -1 | -2
c1ccc(Cc2noc(CN3CCCN(C4Cc5ccccc5C4)CC3)n2)cc1 | -3 | 0 | -1 | -1 | -6
O=C(N/N=C/c1ccco1)C1(O)c2ccccc2-c2ccccc21 | -1 | 12 | 0 | 1 | -1
O=C(COC(=O)Cc1c[nH]c2ccccc12)Nc1ccccc1 | -6 | -34* | 0 | 5 | 4
COc1cc(Cl)c(C)cc1NC(=O)c1cc(S(=O)(=O)N2CCCC2)ccc1F | 0 | -1 | -1 | -2 | 5
O=C(Nc1nc2c(ccc3ccccc32)s1)c1cc([N+](=O)[O-])ccc1N1CCOCC1 | 1 | 4 | -3 | 6 | 6
CCOc1ccc(S(=O)(=O)Nc2nc3ccccc3nc2-n2ccc(=NC(=O)c3cccs3)cc2)cc1 | -8 | -33* | 17 | 72* | 2
c1ccc2c(c1)nc(NCc1ccc3c(c1)OCO3)n2CCN1CCOCC1 | -7 | -30* | -1 | 0 | 5
Cc1sc2nc(CSc3ccccc3)nc(N3CCN(C)CC3)c2c1C | -10 | -42* | 1 | 4 | 4
COc1cccc(NC(=O)Cn2c(=O)c3c(ncn3Cc3ccccc3)n(Cc3ccccc3)c2=O)c1 | 0 | 9 | -1 | 8 | 5
Oc1[nH]c(=S)sc1/C=C1\C(c2ccccc2)=Nc2ccccc21 | -7 | 0 | 9 | 38* | -7
COc1cc(NC(=O)c2cc(-c3ccccc3O)no2)cc(OC)c1OC | -1 | 12 | -1 | 0 | -7
C#CCNC(=O)c1ccc(OCc2ccccc2)cc1Cl | -1 | 1 | -1 | 10 | -2
Cc1ccc(C2c3c(oc4ccccc4c3=O)C(=O)N2c2nnc(C)s2)cc1 (stereo unspecified) | -2 | -23 | 0 | 3 | 12
SMILES | D1 PAM | D1 antag | TRHR agonist | D1 ag | TRHR PAM
Cc1ccc(NC(=O)c2c(NC(=O)Cc3ccccc3)sc3c2CCCC3)cc1 | -3 | 6 | 1 | 2 | 4
N#CC(C#N)=C(N)/C(C#N)=C/c1cc(O)c(O)c(O)c1 | 2 | -20 | 15 | 30* | 3
CCOC(=O)c1cccc(NC(=O)N2CCC(CN3CCCCCC3)CC2)c1 | -2 | 5 | 0 | -1 | 0
O=C(CN1C(=O)NC2(CCCCC2)C1=O)Oc1ccc2c(C(F)(F)F)cc(=O)oc2c1 | 0 | 3 | 19 | 51* | 1
COc1ccc(C(=O)Nc2cccc(OCc3cc(=O)n4c5c(sc4n3)CCCC5)c2)cc1 | 0 | -30* | 0 | 0 | 7
CCOc1cccc(-c2c(C(=O)N/N=C(\C)c3cccs3)nnn2-c2nonc2N)c1 | 12 | 40 | 5 | 95* | 24
O=C(Nc1cc(Cl)cc(Cl)c1)c1coc(=O)c(Br)c1 | -2 | -46* | 1 | 37* | -4
CC1Sc2ccc(S(=O)(=O)N3CCC(C(=O)Nc4cccc(Cl)c4)CC3)cc2NC1=O (stereo unspecified) | -3 | -23 | 1 | 7 | -6
CS(=O)(=O)N(CC(=O)N1CCN(c2ccc(F)cc2)CC1)c1ccc(F)c(Cl)c1 | 0 | . | 0 | -1 | 39*
CC(=O)Nc1ccc(S(=O)(=O)Nc2ccc(C(=O)NCC(=O)O)cc2)cc1 | -3 | -66* | 1 | 2 | 7
CCOC(=O)N1CCN(C(=O)CNS(=O)(=O)c2cccs2)CC1 | 6 | 5 | 0 | 2 | -4
CCOC(=O)c1cc(-c2ccc(F)cc2)n(CC(=O)NC2CCCCCC2)c1C | -4 | -2 | 0 | 0 | 0
FC(F)(F)c1cnc(-c2cnc(-c3cccnc3)nc2)c(Cl)c1 | -4 | 1 | 1 | 5 | 4
O=C(COC(=O)c1cccc(S(=O)(=O)N2CCN(c3ccc(F)cc3)CC2)c1)NCC1CCCO1 (stereo unspecified) | -8 | -5 | 0 | 8 | 7
CC(=O)N1CCN(C(=O)COC(=O)CNC(=O)c2ccccc2C)CC1 | -9 | 11 | 0 | 2 | 2
CCCC1CCC(C(=O)Nn2cnc3ccccc3c2=O)CC1 (stereo unspecified) | 4 | 13 | 0 | -4 | 0
COc1ccc(/C(C)=N/NC(=O)c2nnn(-c3nonc3N)c2-c2cccs2)cc1 | 9 | 6 | 2 | 57* | 3
CC(C)N1CCc2c(sc(NC(=O)c3ccc(S(=O)(=O)N(C)C4CCCCC4)cc3)c2C(N)=O)C1 | -1 | -15 | 23 | 66* | 0
